From ChEMBL document CHEMBL3988442, “University of Dundee, Small-Polar-MMV Screening Library” (2021)
About 13,000 (27%) of roughly 48,000 compounds showed an effect of 50% or more. This is one part of the list.

System: Wolbachia pipientis
Test: Anti-Wolbachia Cell-Based Screen
Assay type: functional
Set-up: scale not given: in the data most compounds retested in dose-response had high values
Details: 5 µM

SMILES | Percent Effect [%]
N#Cc1nccnc1N1CCN(CCOCc2ccccc2)CC1 | 4.216
CC(C)(C)OC(=O)N1CCCN(c2nnc(C3CC3)s2)CC1 | 1.365
CS(=O)(=O)N1C[C@@H]2COC[C@]2(C(=O)NCCc2cccs2)C1 | -42.96
Cc1nccc(-c2ccccc2)c1C(=O)N1CCC2(CN(C)C(=O)O2)C1 (configuration not stated) | -8.281
CCN1CCC2(C1)CN(S(=O)(=O)c1cn(C)cn1)C2.O=C(O)C(F)(F)F.O=C(O)C(F)(F)F | 110.7
CCc1nc(C)c([C@H]2CN(C)C[C@@H]2C(=O)NC(C)(C)c2ccccc2)[nH]1 | -16
Cc1nccn1-c1cc(CNC(=O)CCNC(=O)C2CCCC2)ccn1 | 5.543
COCCCNC(=O)NCc1ccc(N2CCOC(C)C2)nc1 (configuration not stated) | -2.359
Cc1cccc(-n2cc(C(=O)N3CCCC(n4cccn4)C3)nn2)c1 (configuration not stated) | 4.017
O=C(NC[C@]12COC[C@H]1CN(CC1CCOCC1)C2)c1ccco1.O=C(O)C(F)(F)F | 6.419
COc1ccc2c(c1)OCC(CNC(=O)c1ccncc1)C2 (configuration not stated) | 2.151
CN(C(=O)c1ccc[nH]1)C1CC(=O)N(Cc2ccccc2)C1=O (configuration not stated) | -8.622
COCCc1noc(CNCC2CCCN2c2cccnn2)n1 (configuration not stated) | 10.85
O=C(c1ccc2ccccc2c1)C1CCCN(C(=O)Cn2cncn2)C1 (configuration not stated) | 2.145
COc1ccc(NC(=O)c2cnc(N(C)C3CCCCC3)nc2N)cc1 | -20.25
CC(c1ncc(C(C)(C)C)o1)N1CCN(Cc2ccc(Cl)s2)CC1 (configuration not stated) | -10.01
CN1CSC[C@H]1C(=O)N1CCC(CCc2ccccc2)CC1 | -22.77
Cc1noc(CCNS(=O)(=O)N2CCCC2c2ccc(C)o2)n1 (configuration not stated) | 4.735
C1CN(c2nc(C3CC3)no2)CCN(C2CCOCC2)C1 | 3.883
CCOc1ccc(CN2C(=O)CC(CC)(CC)C2=O)nc1 | 8.891
CN(C)S(=O)(=O)N1CCC(C)(c2ncc(C(N)=O)s2)CC1 | 173.8
COC[C@]1(O)CCN(C(=O)c2cccc(CN(C)C)c2)CC1(C)C | 2.502
CN1C[C@@H](NC(=O)CC(C)(C)C)C[C@H]1c1nc(-c2cnccn2)no1 | -6.894

SMILES | Percent Effect [%]
Cc1cc(C)nc(CN(C)C(=O)c2cccc(CCC(C)(C)O)c2)c1 | 33.03
CCCN(Cc1nccn1C)C(=O)c1cc(C(C)C)on1 | -14.15
N[C@H]1CN(CCOc2ccc(F)cc2)C[C@@H]1C1CC1 | -23.63
COCC(=O)NCCC(=O)N1CCN(S(=O)(=O)c2ccc(Br)cc2)CC1 | 15.42
CN1CCN(Cc2ccc(Cl)cc2)CC1C(=O)O (configuration not stated) | 102.4
Cc1nc2n(n1)CC(Nc1ncnc3c1CCC3)CC2 (configuration not stated) | 2.355
COc1ccccc1OCCN1CCCC(c2cc(C(N)=O)[nH]n2)C1 (configuration not stated) | -3.836
CCS(=O)(=O)N1CCc2ccc(NC(=O)Nc3cccc(C)c3)cc21 | 127.7
C[C@@H]1CN(Cc2cccc(F)c2)C[C@]12CCN(Cc1cccnc1)C2=O.O=C(O)C(F)(F)F.O=C(O)C(F)(F)F | 107.3441
Cn1cnnc1C1CCCN(C(=O)c2cc(Cl)c(Cl)n2C)C1 (configuration not stated) | 115.1
COCCN1CCCC1c1nccnc1Nc1ncc(C)s1 (configuration not stated) | 100
Cn1cc2ncn(CCNc3cccnc3)c(=O)c2n1 | -8.591
O=S(=O)(c1ccccc1)N1CCCC1c1cc[nH]n1 (configuration not stated) | 100.7
O=C(C1CC1)N1CC[C@H]2[C@@H]1CCC(=O)N2c1ccccc1 | 23.82
O=C(C1CCCO1)N1CCC(n2cc(-c3ccsc3)nn2)CC1 (configuration not stated) | 2.629
O=C(c1ccc(S(=O)(=O)NCC(F)F)cc1)N1C[C@H]2CNC[C@H]2C1 | 19.64
CCOc1cc(NC(=O)N2CCC(c3nnc[nH]3)CC2)ccc1C | 11.09
COCC(O)CN(C)C(=O)NC1CCN(S(C)(=O)=O)CC1 (configuration not stated) | 12.14
CSCCC1c2nc[nH]c2CCN1Cc1ccccc1C(F)(F)F (configuration not stated) | -7.167
C[C@@H](O)CNc1c(NCc2ccco2)c(=O)c1=O | 100.7
O=C(c1ccccn1)N1CCN(C(c2ccccc2)C(F)(F)F)CC1 (configuration not stated) | 20.54
CCOc1ccnc(N2CCN(C(=O)CCc3ccncc3)CC2)n1 | -7.253
CC(=O)N1CCN(C(=O)NCc2csc(Br)c2)CC1 | 1.629

SMILES | Percent Effect [%]
Cc1ccc(-n2cc(S(=O)(=O)Nc3cccc(C(=O)O)c3C)cn2)cc1 | 125.3
COCCN1CCc2cc(C(=O)NC(C)C)c(NCC3CC3)nc2CC1.O=C(O)C(F)(F)F.O=C(O)C(F)(F)F | 103.7
CCSc1cc(C(=O)N(C(C)C)C2CC2)ccn1 | -12.03
Cc1ccc(OCCN(C)Cc2nc3c(cnn3C)c(=O)[nH]2)cc1 | 122.7
CCOC(=O)N1CCC(OC)c2ccccc2N(C)C(=O)C1 (configuration not stated) | 82.02
Clc1cccc(Cl)c1CN(CCCN1CCOCC1)Cc1cccnc1 | 149.3
Cn1cc2c(n1)C(CNCc1ccco1)OCC2.O=C(O)C(F)(F)F.O=C(O)C(F)(F)F (configuration not stated) | 145.8
CCc1ccc(CNc2ccccc2CN2CCC(O)CC2)o1 | -8.641
O=c1ccc2c(n1Cc1ccncc1)CCN(C1CCOC1)CC2 (configuration not stated) | 8.67
CCN1C(=O)C(c2ccccc2)CC12CCN(CCO)CC2.O=C(O)C(F)(F)F (configuration not stated) | -6.556
CN1CCC(N(C)C[C@H]2CC[C@@H](Cc3ccc4c(cnn4C)c3)O2)CC1 | -7.23
Cc1ncsc1CN1C[C@H](C(=O)N2CCCO2)[C@@H]2CCO[C@@H]2C1.O=C(O)C(F)(F)F.O=C(O)C(F)(F)F | -11.3
CCCSCC(=O)Nc1ncn(CC(=O)N2CCCCCC2)n1 | -27.1
O=S(=O)(c1ccccc1F)N1CCCCC1c1cc[nH]n1 (configuration not stated) | 126.5
Cc1nc2c(c(NCc3ccc(-c4ccccn4)s3)n1)CCNCC2 | 3.518
CCC(C)Oc1cc(C(=O)Nc2nc(C)ns2)ccn1 (configuration not stated) | -22
CSc1ncc(C(=O)N2C[C@H]3CC[C@@H]2CN(c2ncccn2)C3)cn1 | -34.6
Cc1ccc(N2CC[C@H]3CN(C(=O)c4ccn(C)n4)C[C@H]3C2)nn1.O=C(O)C(F)(F)F | -19.75
CCCC(=O)N(CC)C(c1cccnc1)c1ccc2c(c1)CCO2 (configuration not stated) | -14.24
Cc1noc(C2CCCCN2C(=O)NCc2ccco2)n1 (configuration not stated) | 91.67
CCN(C(=O)NCc1ccccc1OC(F)F)C(C)c1cccnc1 (configuration not stated) | -11.48
